# Source: PubChem
# Shown are actives, neighbours in structure and some others; about 7.8% of the full set was active somewhere.
# TSHR ag: activates the human thyroid stimulating hormone receptor; HEK293-CNG-TSHR cells (CNG channel as cAMP sensor), membrane potential dye, cAMP; actives 0.48% (n = 73,000); AID 926; Potency, µM (titrated, usually from 57.1 µM), for inactives: top-dose activation, actives largely listed as activators; active = well fitted activation curve with a large enough effect in the main read-out, with a control signal flat, not every such curve was filed as active; inconclusive = small, poorly fitted or top-dose-only effect, or a change in a side signal; inactive = no such curve, though single readings can be large or run the other way; % of control where 0% means no effect;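 also: the control signal comes from parental cells without the receptor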
#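 HEK 293 cells stably expressing TSHR and a modified CNG channel, with CNG-only parental cells as counterscreen, were preloaded 60 min at room temperature with membrane potential dye containing 100 uM RO 20-1724. Compound exposure was 30 min, and depolarization was read as fluorescence at 590 nm.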
# Tau fil binding: binders of human tau filaments; recombinant tau filaments, thioflavin S fluorescence, 15 h; filaments grown with octadecylsulfate alongside compound; Potency, µM (top dose mostly 57.1 µM), for inactives: at the top dose activity change, negative = inhibition; actives 2% (n = 71,000);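 also: % is scaled to controls: 0 for no effect and ±100 for the full control effect; actives lower thioflavin S fluorescence by blocking filaments or displacing dye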
#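 Assay mix: 1 uM His-tagged tau, 30 uM sodium octadecylsulfate, thioflavine S dye in HEPES/NaCl/DTT buffer. Compound is added prior to the inducer. Fluorescence after 15 h at 37 C.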
# 15-hLO inh: 15-hLO (ALOX15) enzyme inhibition | P16050 | purified 15hLO-1, xylenol orange hydroperoxide absorbance | Potency, µM (doses to about 57.1 µM), without a hit: at the highest dose activity change, negative = inhibition, hits mostly inhibitors | actives 1.4% (n = 74,000) | AID 887; also: % is scaled to controls: 0 for no effect and ±100 for the full control effect; nearly all actives have a fitted effect of over 55% in size
#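 Quantitative HTS in 25 mM Hepes pH 7.5 containing 0.01% Triton X-100: human 15hLO-1 at 40 nM, arachidonic acid at 50 uM, 6 min turnover. Product quantified via ferrous oxidation/xylenol orange, 573:405 nm absorbance ratio.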
# HEK293 cAMP ctrl: parental HEK293 cAMP activation (counter-screen). Potency, µM (series often up to 57.1 µM), inactives show at the top dose activation, usual class: activators. parental HEK293 CNG cAMP sensor, membrane potential fluorescence. AID 938. actives 2.5% (n = 73,000); also: % of control where 0% means no effect; nearly all actives have a fitted effect of over 55% in size
#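 Counterscreen for endogenous-receptor signalling: CNG-channel HEK 293 cells report cAMP rise by membrane depolarization. After 60 min dye equilibration with 100 uM RO 20-1724, compounds incubated 30 min before bottom-read fluorescence at 590 nm.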
# PK Bst: modulators of Bacillus stearothermophilus pyruvate kinase; purified pyruvate kinase, luminescence ATP production; ribose 5-phosphate activator present at AC10; Potency, µM; actives 1.2% (n = 51,000); AID 361; in the data active = potency below about 11 µM; inconclusive = mostly about 12 µM to 25 µM;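 the screen sought inhibitors and activators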;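 also: scaled between full activation by ribose 5 phosphate and full inhibition by luteolin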
# FLuc inh: firefly luciferase inhibition. actives 2.2% (n = 72,000). P08659. purified firefly luciferase, luminescence, 8 min. AID 411. Potency, µM (top dose mostly 57.1 µM), inactives show at the top dose activity change, negative = inhibition, most hits filed as inhibitors; also: % is scaled to controls: 0 for no effect and ±100 for the full control effect; nearly all actives have a fitted effect of over 40% in size
# Target sequence (P08659 whole entry, looked up): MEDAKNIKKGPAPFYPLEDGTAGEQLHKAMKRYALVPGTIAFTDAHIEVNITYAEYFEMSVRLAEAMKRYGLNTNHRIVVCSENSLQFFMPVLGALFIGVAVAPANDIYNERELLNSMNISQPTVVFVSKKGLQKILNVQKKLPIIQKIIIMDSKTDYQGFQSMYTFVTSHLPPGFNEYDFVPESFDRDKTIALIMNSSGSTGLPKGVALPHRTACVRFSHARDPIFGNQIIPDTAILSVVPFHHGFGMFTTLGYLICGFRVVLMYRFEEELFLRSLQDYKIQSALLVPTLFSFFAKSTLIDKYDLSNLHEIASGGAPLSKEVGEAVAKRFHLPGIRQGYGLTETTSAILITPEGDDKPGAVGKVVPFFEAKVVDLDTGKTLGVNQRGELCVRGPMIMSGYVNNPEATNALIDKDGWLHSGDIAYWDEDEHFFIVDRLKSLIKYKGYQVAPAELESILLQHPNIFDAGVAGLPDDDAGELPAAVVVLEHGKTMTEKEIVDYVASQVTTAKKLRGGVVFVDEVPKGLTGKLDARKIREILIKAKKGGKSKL
#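 Inhibition of light generation by firefly luciferase from ATP and luciferin was profiled with concentration-response curves per sample, ATP held at 10 uM within the enzyme's linear range. Plates were read by luminescence after an 8-minute ambient incubation.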
# * marks the source's active call; other numbers are inactive results; i = inactive; ? = inconclusive; . = not tested or not shown; [ ] = dose if it differs, or a comment. Unless noted, calls follow the shape of the dose curve; as a rule, active = well fitted curve in the direction sought with a large enough effect; inconclusive = small, poorly fitted or top-dose-only effect, or another doubt; inactive = no such curve, though single readings can be large; an effect the other way counts as inactive or inconclusive. Potency is read from the fitted curve at half-maximal effect.
SMILES,TSHR ag,Tau fil binding,15-hLO inh,HEK293 cAMP ctrl,PK Bst,FLuc inh
O=C(c1ccccc1)c1cc(-c2ccccc2)on1,.,.,.,.,1.9*,1.6µM*
COc1ccc(C(=O)N2CCC[C@@]3(CCN(c4ccccc4)C3)C2)cc1,?,-18%,-16%,13µM*,.,1%[11.4 µM]
O=C1O/C(=C\Br)CC[C@@H]1c1cccc2ccccc12,11%,3%,?,3%,.,1%
Cn1c(C(=O)O)c(CC(=O)NCc2cccnc2)c2ccccc21,-2%,8%,12%,2%,>57,0%
C=CCn1c(-c2ccc(OC)c(OC)c2)cs/c1=N\c1ccccn1,4%,-10%,-14%,14%,6.9*,1%
CCOC(=O)c1cc2occc2n1CC(=O)N1CCOCC1,2%,1%,-20%,10%,>57,1%
COc1cccc(C(=O)NC2=NCCS2)c1OC,-5%,6%,10%,-3%,>11,-21%
Brc1ccc(-c2nc3ccccc3s2)s1,0%,6%,-7%,8%,?,16µM*
COc1ccc(NC(=O)C2CCCN(S(=O)(=O)c3cccc4nonc34)C2)c(OC)c1 (stereo not drawn),-7%,-26%,?,-6%,>57,3%
Cc1ccc(N=Nc2c(O)c(S(=O)(=O)O)cc3cc(S(=O)(=O)O)ccc23)c(C)c1,-4%[11.4 µM],-9%[11.4 µM],6%[11.4 µM],0%[11.4 µM],.,-18%[11.4 µM]
Cc1ccc2nc(-c3cccnc3)oc2c1,1%,1%,13%,6%,i,25µM*
Cc1ccc(Cl)cc1NC(=O)Cn1cccc1,4%[11.4 µM],2%,0%,22%,>57,1%
CCOc1ccc2nc(N3CCC(C(=O)N4CCN(C(=O)c5ccco5)CC4)CC3)sc2c1,-5%,39%,4%,1%,.,7.9µM*
CCC(=O)N1CCN(c2nc(-c3ccccc3)c3c(c2C#N)CCCC3)CC1,?,64%[11.4 µM],-15%[11.4 µM],4µM*,.,1%
Cc1ccccc1Nc1ncnc2c1cnn2-c1ccccc1,?,-10%,-4%,?,.,13µM*
Cc1cc(C(=O)CSc2nnc(-c3cccs3)o2)c(C)n1-c1ccccc1,?,12%,20µM*,?,>11,-11%
O=S(=O)(c1ccc2c(c1)OCCO2)N1CCN(c2nc3ccccc3s2)CC1,20%,13%,-11%,17%,>57,0%
CNC1=C(Br)C(=O)c2ccncc2C1=O,?,16µM*,-15%,?,.,.
COc1ccc(C2c3c(oc4ccccc4c3=O)C(=O)N2c2ccccn2)cc1OC (stereo not drawn),1%,-7%,11%,4%,.,1%
CC(=O)C(C(C)=O)c1c(Cl)c(O)c(O)c2c(C(=O)c3ccccc3)coc12,28%,25µM*,2.5µM*,-12%,>57,?
O=C1CC2(CCCC2)CC(=O)N1CCNC[C@H]1COc2ccccc2O1,21%,32µM*,-4%[25.6 µM],24%,.,-1%
CC(C)c1ccc(S(=O)(=O)N2CCN(CC(=O)Nc3ccc4c(c3)OCO4)CC2)cc1,?,-6%,-9%,?,>57,1%
Cn1ncc(C#N)c1/N=C/N(Cc1ccccc1)Cc1ccccc1,?,8%,-8%,16µM*,>57,3%
O=C(O)c1cc(S(=O)(=O)Nc2cccc(Cl)c2)ccc1O,?,.,-6%,?,.,.
CN1CCN(c2ncc3nc(-c4cccc(C#N)c4)c(=O)n(C)c3n2)CC1,?,52%,-27%,?,.,1%[11.4 µM]
C=CCN=C1SC(C)C(=O)N1S(=O)(=O)c1ccccc1 (stereo not drawn),3.2µM*,11%,-9%,0%,>57,1%
Cc1sc2ncnc(N3CCCCC3C)c2c1C (stereo not drawn),?,0%,-5%,25µM*,>57,1%
